# From the supplement of paper PMC8728848
# The sample as a whole holds a higher share of the strongest signals than the screen did.
# B1: CRT-1 (Homo sapiens), P27797 (protein)
# chain: MLLSVPLLLGLLGLAVAEPAVYFKEQFLDGDGWTSRWIESKHKSDFGKFVLSSGKFYGDEEKDKGLQTSQDARFYALSASFEPFSNKGQTLVVQFTVKHEQNIDCGGGYVKLFPNSLDQTDMHGDSEYNIMFGPDICGPGTKKVHVIFNYKGKNVLINKDIRCKDDEFTHLYTLIVRPDNTYEVKIDNSQVESGSLEDDWDFLPPKKIKDPDASKPEDWDERAKIDDPTDSKPEDWDKPEHIPDPDAKKPEDWDEEMDGEWEPPVIQNPEYKGEWKPRQIDNPDYKGTWIHPEIDNPEYSPDPSIYAYDNFGVLGLDLWQVKSGTIFDNFLITNDEAYAEEFGNETWGVTKAAEKQMKDKQDEEQRLKEEEEDKKRKEEEEAEDKEDDEDKDEDEEDEEDKEEDEEEDVPGQAKDEL
# Legend:
# Experiment in all cases: glycan array binding signal (z-score within array); higher = stronger binding
# Settings in all cases: glycan notation: IUPAC condensed, linker removed
# [1] = molecular target: Fuc(a1-2)Gal(b1-4)Fuc(a1-3)]GlcNAc(b1-2)Man(a1-3)[Fuc(a1-2)Gal(b1-4)[Fuc(a1-3)]GlcNAc(b1-2)Man(a1-6)]Man(b1-4)GlcNAc(b1-4)GlcNAc
# How it was run: (§1)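 From the Consortium for Functional Glycomics database, 3228 arrays were curated, keeping only those whose protein sequence was available. Binding is given as a within-array Z-score averaged across arrays sharing a protein sequence and across linkers. Negative Z-scores can be read as non-binding.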
# [2] = molecular target: Fuc(a1-2)Gal(b1-4)GlcNAc(b1-3)[Fuc(a1-3)[Gal(b1-4)]GlcNAc(b1-6)]Gal(b1-4)Glc
# How it was run: as §1
# [3] = molecular target: Fuc(a1-2)Gal(b1-4)[Fuc(a1-3)]GlcNAc(b1-2)Man(a1-3)[Fuc(a1-2)Gal(b1-4)[Fuc(a1-3)]GlcNAc(b1-2)Man(a1-6)]Man(b1-4)GlcNAc(b1-4)GlcNAc
# How it was run: as §1
# [4] = molecular target: Fuc(a1-2)Gal6S(b1-3)GlcNAc6S
# How it was run: as §1
# [5] = molecular target: Fuc(a1-2)[Gal(a1-3)]Gal(b1-3)GlcNAc(b1-3)GalNAc
# How it was run: as §1
# [6] = molecular target: Fuc(a1-2)[Gal(a1-3)]Gal(b1-4)[Fuc(a1-3)]Glc
# How it was run: as §1
# [7] = molecular target: Fuc(a1-2)[GalNAc(a1-3)]Gal(b1-4)GlcNAc
# How it was run: as §1
# [8] = molecular target: Fuc(a1-2)[GalNAc(a1-3)]Gal(b1-4)GlcNAc(b1-2)Man(a1-3)[Fuc(a1-2)[GalNAc(a1-3)]Gal(b1-4)GlcNAc(b1-2)Man(a1-6)]Man(b1-4)GlcNAc(b1-4)GlcNAc
# How it was run: as §1
# Fuc(a1-3)GlcNAc = molecular target: Fuc(a1-3)GlcNAc
# How it was run: as §1
# [9] = molecular target: Fuc(a1-3)[Gal3S(b1-4)]GlcNAc
# How it was run: as §1
# [10] = molecular target: Fuc(a1-3)[Gal3S(b1-4)]GlcNAc6S
# How it was run: as §1
# Gal(a1-3)Gal(b1-3)GlcNAc = molecular target: Gal(a1-3)Gal(b1-3)GlcNAc
# How it was run: as §1
# [11] = molecular target: Gal(a1-3)Gal(b1-3)[Fuc(a1-4)]GlcNAc(b1-2)Man(a1-3)[Gal(a1-3)Gal(b1-3)[Fuc(a1-4)]GlcNAc(b1-2)Man(a1-6)]Man(b1-4)GlcNAc(b1-4)GlcNAc
# How it was run: as §1
# [12] = molecular target: Gal(a1-3)Gal(b1-4)GlcNAc(b1-2)Man
# How it was run: as §1
# [13] = molecular target: Gal(a1-3)[Gal(a1-4)]Gal(b1-4)GlcNAc
# How it was run: as §1
# [14] = molecular target: Gal(a1-4)Gal(b1-4)GlcNAc(b1-2)Man(a1-3)[Gal(a1-4)Gal(b1-4)GlcNAc(b1-2)Man(a1-6)]Man(b1-4)GlcNAc(b1-4)GlcNAc
# How it was run: as §1
# Gal(b1-3)GlcNAc = molecular target: Gal(b1-3)GlcNAc
# How it was run: as §1
# [15] = molecular target: Gal(b1-3)GlcNAc(b1-2)Man(a1-3)[Gal(b1-3)GlcNAc(b1-2)Man(a1-6)]Man(b1-4)GlcNAc(b1-4)[Fuc(a1-6)]GlcNAc
# How it was run: as §1
# Gal(b1-3)GlcNAc6S = molecular target: Gal(b1-3)GlcNAc6S
# How it was run: as §1
# [16] = molecular target: Gal(b1-3)[Fuc(a1-4)]GlcNAc(b1-2)Man(a1-3)[Gal(b1-3)[Fuc(a1-4)]GlcNAc(b1-2)Man(a1-6)]Man(b1-4)GlcNAc(b1-4)GlcNAc
# How it was run: as §1
# Gal(b1-4)Gal = molecular target: Gal(b1-4)Gal
# How it was run: as §1
# [17] = molecular target: Gal(b1-4)GlcNAc(b1-3)Gal(b1-3)GlcNAc
# How it was run: as §1
# [18] = molecular target: Gal(b1-4)GlcNAc(b1-3)Gal(b1-4)GlcNAc(b1-3)Gal(b1-4)GlcNAc(b1-3)Gal(b1-4)GlcNAc(b1-2)Man(a1-3)[Gal(b1-4)GlcNAc(b1-3)Gal(b1-4)GlcNAc(b1-3)Gal(b1-4)GlcNAc(b1-3)Gal(b1-4)GlcNAc(b1-2)Man(a1-6)]Man(b1-4)GlcNAc(b1-4)[Fuc(a1-6)]GlcNAc
# How it was run: as §1
# [19] = molecular target: Gal(b1-4)GlcNAc(b1-3)Gal(b1-4)GlcNAc(b1-3)Gal(b1-4)GlcNAc(b1-3)Gal(b1-4)GlcNAc(b1-3)Gal(b1-4)GlcNAc(b1-2)Man(a1-3)[Gal(b1-4)GlcNAc(b1-3)Gal(b1-4)GlcNAc(b1-3)Gal(b1-4)GlcNAc(b1-3)Gal(b1-4)GlcNAc(b1-3)Gal(b1-4)GlcNAc(b1-2)Man(a1-6)]Man(b1-4)GlcNAc(b1-4)GlcNAc
# How it was run: as §1
# [20] = molecular target: Gal(b1-4)GlcNAc(b1-3)[Gal(b1-4)GlcNAc(b1-6)]Gal(b1-4)GlcNAc
# How it was run: as §1
# [21] = molecular target: Gal(b1-4)GlcNAc(b1-3)[Gal(b1-4)GlcNAc(b1-6)]GalNAc
# How it was run: as §1
binder,measurement,setting,value
B1,glycan array binding signal (z-score),[1],1.49
same,glycan array binding signal (z-score),[2],0.038
same,glycan array binding signal (z-score),[3],2.15
same,glycan array binding signal (z-score),[4],0.305
same,glycan array binding signal (z-score),[5],-0.073
same,glycan array binding signal (z-score),[6],-0.424
same,glycan array binding signal (z-score),[7],-0.467
same,glycan array binding signal (z-score),[8],0.117
same,glycan array binding signal (z-score),Fuc(a1-3)GlcNAc,2.63
same,glycan array binding signal (z-score),[9],0.572
same,glycan array binding signal (z-score),[10],0.146
same,glycan array binding signal (z-score),Gal(a1-3)Gal(b1-3)GlcNAc,-0.43
same,glycan array binding signal (z-score),[11],0.078
same,glycan array binding signal (z-score),[12],-0.279
same,glycan array binding signal (z-score),[13],0.255
same,glycan array binding signal (z-score),[14],-0.021
same,glycan array binding signal (z-score),Gal(b1-3)GlcNAc,-0.063
same,glycan array binding signal (z-score),[15],0.223
same,glycan array binding signal (z-score),Gal(b1-3)GlcNAc6S,0.611
same,glycan array binding signal (z-score),[16],2.33
same,glycan array binding signal (z-score),Gal(b1-4)Gal,-0.253
same,glycan array binding signal (z-score),[17],-0.342
same,glycan array binding signal (z-score),[18],1.79
same,glycan array binding signal (z-score),[19],1.75
same,glycan array binding signal (z-score),[20],0.487
same,glycan array binding signal (z-score),[21],-0.095
